Measurements as given in PubChem BioAssay AID1159580 (chemical genetic matrix, 2015).
The campaign covered roughly 5,500 compounds. About 2,000 (36%) were called active. About 18% were inconclusive and are not listed. No stated cut-off is given here; in the data, active means normalized growth mostly below about 0.91 (no sharp cut-off); inconclusive means no clear call, values can overlap the other calls; inactive means mostly above about 0.92. The list shows a part of the results.

Assay: chemical genetic growth profiling, strain panel (AID 1159580);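 further: tested at 20 µM; growth read once vehicle control cultures reached saturation at 30 °C; 1 = growth at the plate median or of vehicle wells; lower values mean less growth of the strain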
Conditions: S. cerevisiae deletion strains, growth OD

Measured: normalized growth

COC(=O)C(C)(N)Cc1ccc(O)cc1 (centres undefined)
inactive: locus YAL013W, strain DEP1, active compounds read low 0.991 | locus YAL040C, strain CLN3, active compounds read low 0.987 | locus YCL061C, strain MRC1 (second series), active compounds read low 1.01 | locus YDR363W, strain ESC2, active compounds read low 0.966 | locus YER002W, strain NOP16, active compounds read low 1.01 | locus YGR078C, strain PAC10, active compounds read low 0.976 | locus YMR307W, strain GAS1, active compounds read low 0.974 | locus YNL153C, strain GIM3, active compounds read low 1.03 | locus YNL175C, strain NOP13, active compounds read low 0.996 | locus YNL197C, strain WHI3, active compounds read low 0.99 | locus YNL224C, strain SQS1, active compounds read low 0.997 | locus YOR083W, strain WHI5 (second series), active compounds read low 1.01 | locus YPL055C, strain LGE1, active compounds read low 0.988 | locus YPL241C, strain CIN2, active compounds read low 1.01

CCOC(=O)C(C)(N)Cc1ccc(O)c(O)c1 (centres undefined)
active: locus YOR106W, strain vam3, active compounds read low 0.859
inactive: locus YAL021C, strain ccr4, active compounds read low 0.967 | locus YAL026C, strain drs2, active compounds read low 0.958 | locus YAL030W, strain snc1, active compounds read low 0.965 | locus YBL061C, strain skt5, active compounds read low 0.965 | locus YBR009C, strain hhf1, active compounds read low 0.984 | locus YBR023C, strain chs3, active compounds read low 0.981 | locus YBR171W, strain sec66, active compounds read low 0.967 | locus YBR231C, strain swc5, active compounds read low 0.992 | locus YBR279W, strain paf1, active compounds read low 0.993 | locus YCL011C, strain gbp2, active compounds read low 0.983 | locus YCL016C, strain dcc1, active compounds read low 0.971 | locus YCL061C, strain MRC1, active compounds read low 0.965 | locus YCL069W, strain vba3, active compounds read low 0.989 | locus YCR088W, strain abp1, active compounds read low 0.995 | locus YDL005C, strain med2, active compounds read low 0.986 | locus YDL040C, strain nat1, active compounds read low 0.993 | locus YDR001C, strain nth1, active compounds read low 0.982 | locus YDR069C, strain doa4, active compounds read low 0.944 | locus YDR137W, strain rgp1, active compounds read low 0.956 | locus YDR159W, strain sac3, active compounds read low 0.953 | locus YDR195W, strain ref2 0.985 | locus YDR297W, strain sur2, active compounds read low 0.974 | locus YDR334W, strain swr1, active compounds read low 0.921 | locus YDR335W, strain msn5, active compounds read low 0.971 | locus YDR392W, strain spt3, active compounds read low 0.964 | locus YEL003W, strain gim4, active compounds read low 0.98 | locus YEL037C, strain rad23, active compounds read low 0.983 | locus YEL061C, strain CIN8 (second series), active compounds read low 0.988 | locus YER015W, strain faa2, active compounds read low 0.952 | locus YER016W, strain bim1, active compounds read low 0.992 | locus YER111C, strain swi4, active compounds read low 0.968 | locus YER155C, strain BEM2 (second series), active compounds read low 0.977 | locus YFR010W, strain ubp6, active compounds read low 0.976 | locus YGL167C, strain pmr1, active compounds read low 0.946 | locus YGL173C, strain kem1, active compounds read low 0.945 | locus YGL227W, strain vid30, active compounds read low 0.983 | locus YGL240W, strain doc1, active compounds read low 0.958 | locus YGL253W, strain hxk2, active compounds read low 0.978 | locus YHR013C, strain ard1, active compounds read low 0.951 | locus YHR027C, strain rpn1, active compounds read low 0.947 | locus YHR030C, strain SLT2, active compounds read low 1.08 | locus YHR079C, strain IRE1, active compounds read low 1.08 | locus YHR142W, strain chs7, active compounds read low 0.989 | locus YJL092W, strain hpr5, active compounds read low 0.978 | locus YJL095W, strain BCK1 (second series), active compounds read low 0.973 | locus YJL095W, strain BCK1, active compounds read low 1.02 | locus YJL115W, strain asf1, active compounds read low 0.95 | locus YJL129C, strain trk1, active compounds read low 0.994 | locus YJL154C, strain vps35, active compounds read low 0.986 | locus YJL164C, strain tpk1, active compounds read low 0.963 | locus YJL166W, strain qcr8, active compounds read low 0.985 | locus YJL187C, strain SWE1, active compounds read low 0.977 | locus YJR066W, strain TOR1, active compounds read low 1 | locus YKL160W, strain elf1, active compounds read low 0.987 | locus YKR026C, strain gcn3, active compounds read low 0.971 | locus YKR091W, strain srl3, active compounds read low 0.998 | locus YLL001W, strain dnm1, active compounds read low 0.974 | locus YLL026W, active compounds read low 0.971 | locus YLL041C, strain sdh2, active compounds read low 0.962 | locus YLR027C, strain aat2, active compounds read low 0.962 | locus YLR113W, strain HOG1, active compounds read low 1 | locus YLR221C, strain rsa3, active compounds read low 0.976 | locus YLR258W, strain gsy2, active compounds read low 0.986 | locus YLR262C, strain YPT6 (second series), active compounds read low 0.881 | locus YLR320W, strain mms22, active compounds read low 0.988 | locus YLR342W, strain FKS1, active compounds read low 0.977 | locus YLR357W, strain rsc2, active compounds read low 0.969 | locus YLR370C, strain arc18, active compounds read low 0.981 | locus YLR384C, strain iki3, active compounds read low 0.958 | locus YML120C, strain ndi1, active compounds read low 0.974 | locus YMR058W, strain fet3, active compounds read low 0.946 | locus YMR125W, strain sto1, active compounds read low 0.998 | locus YMR129W, active compounds read low 0.997 | locus YMR205C, strain PFK2, active compounds read low 0.971 | locus YMR231W, strain pep5, active compounds read low 0.972 | locus YNL071W, strain lat1, active compounds read low 1 | locus YNL183C, strain NPR1, active compounds read low 0.987 | locus YNL209W, strain ssb2, active compounds read low 0.961 | locus YNL248C, strain rpa49, active compounds read low 0.984 | locus YNL322C, strain KRE1 (second series), active compounds read low 0.979 | locus YNR049C, strain mso1, active compounds read low 0.972 | locus YOR001W, strain rrp6, active compounds read low 0.977 | locus YOR070C, strain gyp1, active compounds read low 0.978 | locus YOR080W, strain dia2, active compounds read low 0.982 | locus YOR083W, strain WHI5, active compounds read low 0.983 | locus YOR231W, strain MKK1, active compounds read low 1.06 | locus YOR265W, strain rbl2, active compounds read low 0.969 | locus YOR270C, strain vph1, active compounds read low 0.951 | locus YOR290C, strain snf2, active compounds read low 0.946 | locus YPL051W, strain arl3, active compounds read low 0.964 | locus YPL078C, strain atp4, active compounds read low 0.984 | locus YPL106C, strain sse1, active compounds read low 0.886 | locus YPL240C, strain hsp82, active compounds read low 0.975 | locus YPL256C, strain CLN2, active compounds read low 1.06
